High-throughput results as filed in PubChem.
KB-3-1 cytotox = KB-3-1 parental cell cytotoxicity; KB-3-1 viability, CellTiter-Glo ATP luminescence, 72 h; Potency, µM (titrated, usually from 46.1 µM), most hits filed as cytotoxic; 400,000 tested, 1.4% active; AID 1347075; note: % is set by controls: 0 for no effect and ±100 for the full control effect; nearly all actives have a fitted effect of over 60% in size
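Using CellTiter-Glo luminescence, growth of non-resistant KB-3-1 adenocarcinoma cells is assessed 72 h after pin-tool compound addition at 37 °C. Normalized responses across the concentration series yield fitted curves.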
HT1080-NT tox = kills 2HG-producing HT-1080-NT fibrosarcoma cells. HT-1080-NT fibrosarcoma viability, CellTiter-Glo ATP luminescence, 48 h. Potency, µM (titrated, usually from 46.1 µM), without a hit: at the top dose activity, negative = less viability, usual class: cytotoxic. 360,000 tested, 1.6% active. AID 686970;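 note: NT is the 2HG producing partner of a matched IDH1 knockdown line; 0% = DMSO-treated cells and -100% = media-only wells without cells; nearly all actives have a fitted effect of over 55% in size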
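Compounds were tested in concentration-response format on HT-1080-NT cells for 48 hours at 37 degrees C. Cell viability came from CellTiter-Glo luminescence; curves were classified by r2, response magnitude and activity.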
HT1080 IDH1KD tx = toxicity to HT-1080 IDH1 knockdown cells (counter line); 360,000 tested, 2% active; Potency, µM (top dose mostly 46.1 µM), without a hit: at the top dose activity, negative = toxicity, usual class: cytotoxic; HT-1080 IDH1 knockdown viability, ATP luminescence, 48 h;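 note: 0% = DMSO wells and -100% = cell-free medium wells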
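Using the IDH1-knockdown HT-1080 line run in the same batch and compound series as the NT line, viability after 48 h at 37 °C was determined by CellTiter-Glo luminescence and expressed as % activity.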
TGFb SMAD3 inh = inhibitors of TGF-b signaling; HepG2 CAGA-GFP TGF-b/SMAD3 reporter, GFP fluorescence, 18 h; TGF-beta stimulated, 500 pg/mL final; Potency, µM (doses to about 46.1 µM), for inactives: at the highest dose activity, negative = inhibition, usual class: inhibitors; 410,000 tested, 1.2% active; note: % is set by controls: 0 for no effect and ±100 for the full control effect; nearly all actives have a fitted effect of over 65% in size
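HEPG2 CAGA-GFP reporter cells (1000/well, DMEM with 1% FBS) received compounds, then recombinant TGF-beta at 500 pg/mL final for 18 hours at 37 degrees C. Per-cell GFP summed per well was normalised to unstimulated and stimulated DMSO controls before curve fitting.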
KB-V1 cytotox = kills drug-selected multidrug resistant KB-V1 cells. KB-V1 MDR cells viability, CellTiter-Glo, 72 h. Potency, µM (doses to about 46.1 µM), actives largely listed as cytotoxic. 400,000 tested, 3.4% active. AID 1347076; note: % is set by controls: 0 for no effect and ±100 for the full control effect; nearly all actives have a fitted effect of over 60% in size
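KB-V1 cells (P-gp-expressing MDR subline of KB-3-1) in phenol-red-free DMEM with 10% FBS were exposed to library compounds over a concentration series for 72 h at 37 degrees C. Viability read by CellTiter-Glo luminescence; concentration-effect curves fitted after normalization.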
HepG2 tox-1 = kills HepG2 cells in TGF-b inhibitor counter-screen; HepG2 CAGA-GFP viability, ATP luminescence, 18 h; Potency, µM (top dose mostly 46.1 µM), without a hit: at the highest dose activity change, negative = cytotoxicity, usual class: cytotoxic; 410,000 tested, 0.76% active; AID 588856
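HepG2 CAGA-GFP cells (1000/well, DMEM with 1% FBS) received compound, then TGF-beta at 500 pg/mL final, and were incubated 18 hours at 37 degrees C. Viability was read by CellTiter-Glo luminescence. Media-only wells were set as complete cell-killing and DMSO as no toxicity.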
TGFb confirm = confirmation of TGF-b signaling inhibitors in HepG2 reporter cells; shares compounds with TGFb SMAD3 inh; HepG2 CAGA-GFP TGF-b reporter, GFP fluorescence, 18 h; cells stimulated with TGF-beta, 500 pg/mL; Potency, µM (series often up to 46.1 µM), for the others: at the highest dose activity, negative = inhibition, hits mostly inhibitors; 1,600 tested, 63% active; AID 720534; note: % is set by controls: 0 for no effect and ±100 for the full control effect; nearly all actives have a fitted effect of over 65% in size
HepG2 tox-2 = toxic to HepG2 cells in TGF-b counterscreen. shares compounds with TGFb SMAD3 inh. HepG2 CAGA-GFP viability, ATP luminescence, 18 h; cells stimulated with TGF-beta, 500 pg/mL. 1,600 tested, 27% active. Potency, µM (series often up to 46.1 µM), without a hit: at the highest dose activity, negative = cytotoxicity, hits mostly inhibitors; note: % is set by controls: 0 for no effect and ±100 for the full control effect; nearly all actives have a fitted effect of over 70% in size
TGFb CCL64 inh = orthogonal confirmation of TGF-b inhibitors in CCL64 cells; AID 720536; 1,600 tested, 41% active; Potency, µM (titrated, usually from 46.1 µM), inactives show top-dose activity, negative = inhibition, hits mostly inhibitors; CCL64 CAGA-GFP reporter, TGF-b stimulated, GFP fluorescence, 18 h; shares compounds with TGFb SMAD3 inh; note: nearly all actives have a fitted effect of over 65% in size
TGFb COP inh = validation of TGF-b inhibitors in HepG2 COP promoter reporter | Potency, µM (highest dose often 46.1 µM), without a hit: at the top dose activity, negative = inhibition, most hits filed as inhibitors | AID 720537 | shares compounds with TGFb SMAD3 inh | HepG2 COP-GFP TGF-b reporter, GFP fluorescence, 18 h; cells stimulated by added recombinant TGF-beta | 1,600 tested, 3% active; note: nearly all actives have a fitted effect of over 70% in size
Numbers without * were called inactive; i = inactive; ? = inconclusive; . = no result given; [ ] = another dose, or the depositor's remark. Shown are actives, neighbours in structure and some others; about 6.6% of the full set was active somewhere. Calls come from the whole dose curve; as a rule, active = well fitted curve in the direction sought with a large enough effect; inconclusive = small, poorly fitted or top-dose-only effect, or another doubt; inactive = no such curve, though single readings can be large; an effect the other way counts as inactive or inconclusive. Potency is the fitted concentration of half-maximal effect.

SMILES	KB-3-1 cytotox	HT1080-NT tox	HT1080 IDH1KD tx	TGFb SMAD3 inh	KB-V1 cytotox	HepG2 tox-1	TGFb confirm	HepG2 tox-2	TGFb CCL64 inh	TGFb COP inh
Cc1cccc(NC(=O)Nc2ccc(C#N)cc2)n1	?	-7.0%	-3.2%	2.51µM*	?	-34.0%	6.51µM*	8.2µM*	4.11µM*	27.5%
CCOC(=O)c1c(NC(=O)Nc2ccc(Cl)cc2)sc(C)c1C	i	8.5%	5.6%	-7.3%	i	5.3%	.	.	.	.
CN(C)c1ccc(-c2nn3c(-c4ccccc4Cl)nnc3s2)cc1	0.581µM*	?	?	?	1.16µM*	9.5%	4.61µM*	-4.5%	10.3µM*	-6.0%
CC1(C)Cc2c(cnn2-c2ccccc2)-c2c1c1ccccc1n2CC(O)CBr (stereo not drawn)	?	?	1.8%[9.24 µM]	?	?	-61.3%	?	-26.3%	?	19.7%
CCO[C@@H]1OC(C(=O)NCc2ccccc2)=C[C@H](c2ccc(C(F)(F)F)cc2)[C@H]1CCCO	i	-27.8%	?	17.8µM*	i	-9.2%	?	-28.2%	20.6µM*	32.5%
COc1ccc(NC(=O)N(C)C[C@H]2Oc3c(NC(=O)c4nc5ccccc5s4)cccc3C(=O)N([C@@H](C)CO)C[C@H]2C)cc1	i	-14.9%	-2.5%	11.2µM*	i	-5.9%	?	-22.4%	18.4µM*	38.0%
COc1ccccc1-c1cc(C(F)(F)F)nc(S(=O)(=O)CCCC(=O)N2CCCCC2C)n1 (stereo not drawn)	?	?	23.1µM*	10µM*	i	-101.4%	9.2µM*	18.4µM*	4.61µM*	?
CCCC(=O)Nc1nc(C)c(-c2csc(Nc3cc(OC)ccc3OC)n2)s1	i	-9.0%	-25.0%	1.2%	i	-9.1%	.	.	.	.
O=C(NCC(c1cccnc1)N1CCc2ccccc2C1)C(=O)Nc1cccc(Cl)c1 (stereo not drawn)	i	.	.	-0.3%	i	-1.4%	.	.	.	.
COc1cccc(CN(C(=O)Cc2c[nH]c3ccccc23)C(C(=O)NC2CCCCC2)c2ccc(C)o2)c1 (stereo not drawn)	?	-21.4%	?	15.8µM*	20.6µM*	-10.9%	25.9µM*	?	?	22.9%
CCN1CCc2c(sc(NC(=S)NC(=O)c3cccc(F)c3)c2C(N)=O)C1	i	.	.	56.5%	i	-13.6%	.	.	.	.
CCCCOc1ccc(C2=NC(c3ccncc3)=Nc3ccc(Br)cc3N2)cc1	i	.	.	-24.9%	i	-28.6%	.	.	.	.
O=C(Nc1ccc2c(c1)CCC2)c1ccccc1	i	-5.8%	-10.3%	-6.7%	?	-19.0%	.	.	.	.
CCNc1nc(Oc2ccc(F)cc2)cc(C(F)(F)F)n1	i	-27.8%	-15.5%	?	i	6.4%	.	.	.	.
O=S(=O)(c1ccc(F)cc1)N(Cc1nc(-c2ccc(Cl)cc2)no1)C1CCCCC1	.	.	.	-5.6%	.	3.5%	.	.	.	.
O=C(/C=C/c1ccc2c(c1)OCO2)Nc1cccc([S+](=O)([O-])Nc2ccccc2F)c1	i	.	.	.	i	.	.	.	.	.
COc1ccc(C2C(C#N)=C(N)Oc3cc(N)ccc32)cc1 (stereo not drawn)	i	1.8%	1.6%	5.9%	i	18.6%	.	.	.	.
COc1ccc(Cl)cc1Cn1c(C)c(C(=O)NCc2ccc(F)cc2)sc1=O	?	-29.6%	?	14.1µM*	14.6µM*	1.9%	?	-21.1%	?	6.9%
CCOC(=O)N1CCN(C(=O)COc2cccc3c2CCN(Cc2cccc(C)c2)C3=O)CC1	i	1.4%	-16.5%	?	18.4µM*	-6.8%	?	-24.7%	?	-7.8%
CC(C)C(=O)NC(c1cccc([N+](=O)[O-])c1)c1ccc2cccnc2c1O (stereo not drawn)	?	-25.6%	?	3.55µM*	?	6.0%	?	?	7.31µM*	18.9%
CCn1c(SCC(=O)c2[nH]c(C)c(C(C)=O)c2C)nnc1-c1ccncc1	i	1.2%	2.6%[9.24 µM]	3.3%	i	-1.9%	.	.	.	.
Cc1ccc(NC(=O)Cc2ccccc2F)cc1S(=O)(=O)N1CCCCCC1	?	-0.5%	-24.3%	11.2µM*	i	-29.8%	8.2µM*	?	-22.8%	16.1%
CCCCCCC(=O)NNC(=O)c1c(O)c2ccccc2n(CC)c1=O	i	-17.4%	0.2%	-17.8%	?	-24.5%	.	.	.	.
Cc1nnc(SCC(=O)c2cc(C)n(-c3c(C)n(C)n(-c4ccccc4)c3=O)c2C)s1	i	0.3%	15.5%	13.9%	i	7.8%	.	.	.	.
COc1cc(OC)c(OC)cc1CNc1cc(C)ccc1OC	i	?	-28.4%	?	i	-22.4%	6.51µM*	-14.1%	-16.9%	-0.1%
Cc1onc(-c2ccccc2)c1C(=O)Nc1ncc([N+](=O)[O-])s1	?	?	?	8.91µM*	23.1µM*	-35.1%	14.6µM*	?	23.1µM*	50.0%
O=C(OCc1ccc(F)cc1)c1ccc2c(c1)-c1ccccc1C2=O	i	16.0%	20.3%	5.6%	i	2.3%	.	.	.	.
CN(Cc1ccccc1)S(=O)(=O)c1ccc(NC(=S)NC(=O)C2CCCCC2)cc1	?	-5.5%	-26.7%	12.6µM*	?	-0.8%	32.6µM*	?	14.4%	18.8%
O=[N+]([O-])c1cnc(Sc2ccncn2)s1	18.4µM*	5.8µM*	16.4µM*	2.24µM*	?	-109.1%	3.66µM*	2.91µM*	2.06µM*	3.66µM*
